PubChem BioAssay (NCI)
About 79,000 compounds went through this panel and 15% of them were active in at least one assay; those are over-represented in the sample as a whole. The source made the active and inactive calls. Cut-off read from the data, not from the text of the source: active = growth inhibition above about 70%; inactive = the rest.

How the values were obtained:
[1] = NCI Yeast Anticancer Drug Screen. Data for the rad52 strain (AID 147);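 note: 0% = growth of vehicle-treated control cultures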; conditions: S. cerevisiae rad52 mutant growth inhibition, hits give high values
How it was run: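 DNA repair-defective yeast; compound exposure; growth scored against vehicle controls.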

[2] = NCI Yeast Anticancer Drug Screen. Data for the wt1 strain (AID 149);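 note: 0% = growth of vehicle-treated wt1 cultures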; conditions: S. cerevisiae wt1 strain (SPY 50644) growth inhibition, hits give high values
How it was run: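 wt1 yeast, compound-treated; % growth inhibition vs vehicle control.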

[3] = NCI Yeast Anticancer Drug Screen. Data for the mgt1 strain (AID 153); conditions: S. cerevisiae mgt1 mutant growth inhibition, hits give high values
How it was run: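 Growth inhibition relative to vehicle controls was scored for the mgt1 yeast strain after compound exposure.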

[4] = NCI Yeast Anticancer Drug Screen. Data for the rad50 strain (AID 155);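 note: 0% = growth of vehicle-only cultures of the same strain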; conditions: S. cerevisiae rad50 strain growth inhibition, hits give high values
How it was run: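 Genetically altered yeast (DNA repair pathway); compound treatment; growth inhibition vs vehicle ctrl.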

[5] = NCI Yeast Anticancer Drug Screen. Data for the mec2-1 strain (AID 157); conditions: S. cerevisiae mec2-1 strain, hits give high values
How it was run: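 Growth inhibition is read against vehicle-treated controls after compound exposure of the mec2-1 yeast strain, which is defective in DNA damage repair or cell cycle control.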

[6] = NCI Yeast Anticancer Drug Screen. Data for the rad14 strain (AID 159);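 note: 0% = growth of vehicle-treated control cultures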; conditions: S. cerevisiae rad14 strain growth inhibition, hits give high values
How it was run: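 Test compounds were applied to a repair-deficient yeast strain. Its growth was then compared with that of cultures given vehicle alone, and inhibition was expressed relative to those controls.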

[7] = NCI Yeast Anticancer Drug Screen. Data for the sgs1 mgt1 strain (AID 161);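 note: 0% = growth of cultures given vehicle only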; conditions: S. cerevisiae sgs1 mgt1 strain, hits give high values
How it was run: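 Yeast cells carrying a defined DNA-repair defect were exposed to test compounds. Growth inhibition was measured relative to vehicle-treated controls.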

[8] = NCI Yeast Anticancer Drug Screen. Data for the CLN2oe strain (AID 163);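 note: 0% = growth of vehicle-only control cultures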; conditions: S. cerevisiae CLN2oe strain, hits give high values
How it was run: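 Compound-treated yeast; growth vs vehicle ctrl = % inhibition. Genetically altered strain (cell-cycle control).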

[9] = NCI Yeast Anticancer Drug Screen. Data for the cln2 rad14 strain (AID 165);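 note: 0% = growth equal to vehicle treated cultures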; conditions: S. cerevisiae cln2 rad14 strain, hits give high values
How it was run: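 Growth inhibition, relative to vehicle-treated controls, is the read-out. The test organism is a yeast strain with defined genetic alterations, cln2 rad14.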

[10] = NCI Yeast Anticancer Drug Screen. Data for the bub3 strain (AID 167); conditions: S. cerevisiae bub3 mutant strain, hits give high values
How it was run: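 Yeast carrying a defined mutation is treated with each compound, and growth is compared with that of vehicle-exposed cells to give inhibition.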

[11] = NCI Yeast Anticancer Drug Screen. Data for the wt2 strain (AID 169);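 note: 0% = growth of vehicle-treated yeast cultures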; conditions: S. cerevisiae wt2 strain growth inhibition, hits give high values
How it was run: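 Compound exposure of yeast; growth compared with vehicle controls; inhibition reported.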

[12] = NCI Yeast Anticancer Drug Screen. Data for the sgs1 strain (AID 173);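 note: 0% = growth of vehicle-only control cultures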; conditions: S. cerevisiae sgs1 mutant, hits give high values
How it was run: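 Compounds applied to genetically altered yeast; growth compared with vehicle-treated cultures to give % inhibition.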

[13] = NCI Yeast Anticancer Drug Screen. Data for the mlh1 rad18 strain (AID 175); conditions: S. cerevisiae mlh1 rad18 strain growth inhibition, hits give high values
How it was run: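 Cells of a genetically altered yeast strain, deficient in DNA damage repair, were treated with compound. Their growth was then compared with that of vehicle-treated cultures to give inhibition.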

[14] = NCI Yeast Anticancer Drug Screen. Data for the rad18 strain (AID 177); conditions: S. cerevisiae rad18 mutant growth inhibition, hits give high values
How it was run: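 Compounds are applied to a repair-deficient yeast strain, and growth is compared with that of vehicle-treated cultures to give percent inhibition.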

[15] = NCI Yeast Anticancer Drug Screen. Data for the mlh1 strain (AID 171);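 note: 0% = growth of vehicle-treated control cultures of the same strain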; conditions: S. cerevisiae mlh1 strain growth inhibition, hits give high values
How it was run: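 Compounds are applied to a genetically altered yeast strain, and its growth is compared with that of vehicle-treated cultures to give percent inhibition.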

[16] = at 5.0 µM (retest, dose inferred, filed as 0.5)
[17] = at 50.0 µM (retest, dose inferred, filed as 5.0)

Measured: growth inhibition

O=[N+]([O-])c1ccc2c(c1)C(N1CCN(CCO)CC1)Cc1ccc(F)cc1S2 (stereo unspecified)
inactive: [1]; at 1.2 µM -2% | [1]; at 3.7 µM -2% | [1]; at 11.0 µM -3% | [1]; at 33.0 µM -2% | [1]; at 100.0 µM 18% | [2]; at 1.2 µM -2% | [2]; at 3.7 µM -3% | [2]; at 11.0 µM -3% | [2]; at 33.0 µM -3% | [2]; at 100.0 µM 15% | [3]; at 1.2 µM -1% | [3]; at 3.7 µM -3% | [3]; at 11.0 µM -5% | [3]; at 33.0 µM -4% | [3]; at 100.0 µM 34% | [4]; at 1.2 µM 1% | [4]; at 3.7 µM 1% | [4]; [16] 3% | [4]; at 11.0 µM 1% | [4]; at 33.0 µM 2% | [4]; at 50.0 µM 44.2% | [4]; at 100.0 µM 62% | [5]; at 1.2 µM -8% | [5]; at 3.7 µM -2% | [5]; [16] 0% | [5]; at 11.0 µM -4% | [5]; at 33.0 µM -4% | [5]; [17] 48% | [5]; at 50.0 µM -3.7% | [5]; at 100.0 µM 8% | [6]; at 1.2 µM -2% | [6]; at 3.7 µM -1% | [6]; at 11.0 µM 1% | [6]; at 33.0 µM 15% | [7]; [16] 13% | [8]; at 1.2 µM -6% | [8]; at 3.7 µM -5% | [8]; at 11.0 µM 0% | [8]; at 33.0 µM 1% | [8]; at 100.0 µM 20% | [9]; [16] 2% | [9]; [17] 43% | [10]; at 1.2 µM -1% | [10]; at 3.7 µM -4% | [10]; [16] -2% | [10]; at 11.0 µM 0% | [10]; at 33.0 µM -5% | [10]; at 50.0 µM -1.1% | [10]; at 100.0 µM 24% | [11]; at 1.2 µM -2% | [11]; at 3.7 µM -3% | [11]; at 11.0 µM -3% | [11]; at 33.0 µM -3% | [11]; at 100.0 µM 36% | [12]; at 1.2 µM -1% | [12]; at 3.7 µM -1% | [12]; at 11.0 µM -2% | [12]; at 33.0 µM 0% | [13]; [16] 0% | [13]; [17] -13% | [13]; at 50.0 µM 44.4% | [14]; at 1.2 µM -3% | [14]; at 3.7 µM -5% | [14]; at 11.0 µM -3% | [14]; at 33.0 µM 0% | [14]; at 100.0 µM 64%
active: [4]; [17] 71% | [6]; at 100.0 µM 93% | [7]; [17] 90% | [7]; at 50.0 µM 72.8% | [9]; at 50.0 µM 78.6% | [10]; [17] 79% | [12]; at 100.0 µM 80%

Cc1ccc(CSC(N)=Nc2ccccc2)cc1C
active: [3]; at 100.0 µM 81% | [10]; at 50.0 µM 80% | [12]; at 100.0 µM 73%
inactive: [1]; at 1.2 µM 20% | [1]; at 3.7 µM 21% | [1]; at 11.0 µM 21% | [1]; at 33.0 µM 24% | [1]; at 100.0 µM 30% | [2]; at 1.2 µM 3% | [2]; at 3.7 µM 13% | [2]; at 11.0 µM 0% | [2]; at 33.0 µM 4% | [2]; at 100.0 µM 21% | [3]; at 1.2 µM 6% | [3]; at 3.7 µM -1% | [3]; at 11.0 µM -8% | [3]; at 33.0 µM 14% | [4]; at 1.2 µM 9% | [4]; at 3.7 µM 5% | [4]; [16] 5% | [4]; at 11.0 µM 14% | [4]; at 33.0 µM 22% | [4]; [17] 40% | [4]; at 50.0 µM 61.5% | [4]; at 100.0 µM 30% | [5]; at 1.2 µM -3% | [5]; at 3.7 µM 10% | [5]; [16] -11% | [5]; at 11.0 µM -11% | [5]; at 33.0 µM 1% | [5]; [17] -22% | [5]; at 50.0 µM 24.2% | [5]; at 100.0 µM 40% | [7]; [16] -10% | [7]; [17] 38% | [7]; at 50.0 µM 53.2% | [8]; at 1.2 µM 6% | [8]; at 3.7 µM 10% | [8]; at 11.0 µM -1% | [8]; at 33.0 µM 7% | [8]; at 100.0 µM 46% | [9]; [16] -16% | [9]; [17] 14% | [9]; at 50.0 µM -4.5% | [10]; at 1.2 µM 4% | [10]; at 3.7 µM 5% | [10]; [16] 11% | [10]; at 11.0 µM -4% | [10]; at 33.0 µM 14% | [10]; [17] 22% | [10]; at 100.0 µM 34% | [11]; at 1.2 µM 2% | [11]; at 3.7 µM -3% | [11]; at 11.0 µM -13% | [11]; at 33.0 µM -5% | [11]; at 100.0 µM 66% | [15]; at 1.2 µM -7% | [15]; at 3.7 µM -12% | [15]; at 11.0 µM -6% | [15]; at 33.0 µM 4% | [15]; at 100.0 µM 66% | [12]; at 1.2 µM 6% | [12]; at 3.7 µM 0% | [12]; at 11.0 µM 7% | [12]; at 33.0 µM 19% | [13]; [16] -5% | [13]; [17] 41% | [13]; at 50.0 µM 42% | [14]; at 1.2 µM 6% | [14]; at 3.7 µM -7% | [14]; at 11.0 µM 2% | [14]; at 33.0 µM 0% | [14]; at 100.0 µM 31%
